Reference: PubChem BioAssay (NCATS)
“And” between values parts separate entries of the source, which are not always exact repeats. Equal entries are not always repeated. Inconclusive results are not listed. Values without a mark were called inactive. The source made the active and inactive calls. The call rests on the fitted dose curve; in most records, active means well fitted curve in the direction sought with a large enough effect; inconclusive means small, poorly fitted or top-dose-only effect, or another doubt; inactive means no such curve, though single readings can be large; an effect the other way counts as inactive or inconclusive.

What was measured:
[1] = biological target: Cellular tumor antigen p53 (Homo sapiens) (UniProt P04637); experiment: Primary qHTS for small molecule compounds that upregulate eGFP-tagged delta133p53alpha (in N-terminal) cells. (AID 2060322); conditions: NCI-H358 eGFP-delta133p53alpha fluorescence, 24 h; activation: hits give high values; further: nearly all actives have a fitted effect of over 75% in size; further: potency means the concentration at half of the fitted maximal effect;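 on activation: cells pre-induced with doxycycline then dosed without doxycycline; 0% = DMSO vehicle and 100% = reference activator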
Chain of Cellular tumor antigen p53 (Homo sapiens) (P04637 whole entry, looked up): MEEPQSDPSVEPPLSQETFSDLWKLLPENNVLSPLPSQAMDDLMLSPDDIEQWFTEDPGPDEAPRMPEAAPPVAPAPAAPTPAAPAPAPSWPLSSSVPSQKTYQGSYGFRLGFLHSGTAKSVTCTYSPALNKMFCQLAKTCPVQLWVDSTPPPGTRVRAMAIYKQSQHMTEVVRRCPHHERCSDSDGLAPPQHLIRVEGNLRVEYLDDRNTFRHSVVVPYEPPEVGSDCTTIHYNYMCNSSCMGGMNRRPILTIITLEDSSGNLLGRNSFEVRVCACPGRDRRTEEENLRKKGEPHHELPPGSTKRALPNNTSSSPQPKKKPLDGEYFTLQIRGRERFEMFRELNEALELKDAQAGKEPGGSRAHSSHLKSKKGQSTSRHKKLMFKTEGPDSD
Outline: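 NCI-H358 cells pre-induced 24 h with 10 ng/ml doxycycline for eGFP-delta133p53alpha, plated dox-free and exposed 24 h at 37C to titrated compounds. Fixed, Hoechst-stained; gated GFP peak intensity by laser scanning cytometry, normalized to DMSO (0%) and 57.5 uM 5-azacytidine (100%).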

[2] = biological target: Retinaldehyde dehydrogenase 3 (Homo sapiens) (UniProt P47895); experiment: qHTS for Inhibitors of the Aldehyde Dehydrogenase Family (ALDH1A3) Primary screen (AID 2061315); conditions: ALDH inhibition qHTS; series mostly up to 56 µM;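 further: plate controls were DMSO vehicle for no effect and reference inhibitor for full effect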
[3] = BET inhibitor-based combinations targeting novel dependencies in MECOM-rearranged (r) AML: OCI-AML3 cell line (AID 2202232); conditions: CellTiter-Glo luminescence, 48 h; Potency: OCI-AML3 viability; series mostly up to 46 µM; further: potency means the concentration at half of the fitted maximal effect; nearly all actives have a fitted effect of over 35% in size
Outline: (§1)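 AML cell lines seeded at 500 cells/well, treated with 11-point dose curves for 48 h. Viability by CellTiter-Glo luminescence, normalised to DMSO and empty wells; activity expressed as AUC and per-cell-line Z-transformed AUC.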

[4] = BET inhibitor-based combinations targeting novel dependencies in MECOM-rearranged (r) AML: MV-4-11 cell line (AID 2202233); conditions: MV-4-11 AML viability, CellTiter-Glo luminescence, 48 h; series mostly up to 46 µM; further: potency means the concentration at half of the fitted maximal effect; nearly all actives have a fitted effect of over 45% in size
Outline: (§2)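 Cells at 500/well were exposed for 48 hr to MIPE v5.0 drugs as 11-point dose curves. Viability was read by CellTiter-Glo luminescence and normalized to DMSO and empty-well controls. Activity was expressed as AUC and per-cell-line Z-AUC.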

[5] = BET inhibitor-based combinations targeting novel dependencies in MECOM-rearranged (r) AML: UCSD-AML1 cell line (AID 2202235); conditions: UCSD-AML1 AML cells viability, CellTiter-Glo, 48 h; series mostly up to 46 µM; further: potency means the concentration at half of the fitted maximal effect; nearly all actives have a fitted effect of over 40% in size
Outline: as §2

[6] = BET inhibitor-based combinations targeting novel dependencies in MECOM-rearranged (r) AML: AML-191 cell line (AID 2202236; further: potency means the concentration at half of the fitted maximal effect; nearly all actives have a fitted effect of over 35% in size); conditions: AML-191 viability, CellTiter-Glo luminescence, 48 h; series mostly up to 46 µM
Outline: as §1

[7] = BET inhibitor-based combinations targeting novel dependencies in MECOM-rearranged (r) AML: AML-194 cell line (AID 2202237; further: potency means the concentration at half of the fitted maximal effect; nearly all actives have a fitted effect of over 40% in size); conditions: AML-194 (MECOM-r AML) viability, CellTiter-Glo, 48 h; series mostly up to 46 µM
Outline: as §1

[8] = BET inhibitor-based combinations targeting novel dependencies in MECOM-rearranged (r) AML: SET-2 cell line (AID 2202231); conditions: SET-2 AML cells viability, CellTiter-Glo luminescence, 48 h; viability: hits give low values, concentration not given here; further: nearly all actives have a fitted effect of over 35% in size; further: potency means the concentration at half of the fitted maximal effect;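 on viability: plate controls were DMSO treated cells for no effect and wells without cells for full effect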
Outline: as §1

[9] = BET inhibitor-based combinations targeting novel dependencies in MECOM-rearranged (r) AML: HNT-34 cell line (AID 2202234); conditions: HNT-34 AML viability, CellTiter-Glo luminescence, 48 h; series mostly up to 46 µM; further: potency means the concentration at half of the fitted maximal effect; nearly all actives have a fitted effect of over 35% in size
Outline: as §2

| Structure (SMILES) | Potency [1] | Potency [2] | Potency [3] | Potency [4] | Potency [5] | Potency [6] | Potency [7] | activation [1] | Potency [8] | Potency [9] | viability [8] |
| --- | --- | --- | --- | --- | --- | --- | --- | --- | --- | --- | --- |
| Cc1cc(Nc2nc(N[C@@H](C)c3ccc(F)cc3)c(C#N)cc2F)n[nH]1 | 16.9 µM (active) | inactive | 0.525 µM (active) | 0.662 µM (active) | 0.525 µM (active) | 0.105 µM (active) | 0.166 µM (active) |  |  |  |  |
| CCc1cc(-c2n[nH]c(C)c2-c2ccc3c(c2)OCCO3)c(O)cc1O |  |  | 18.6 µM (active) | 4.68 µM (active) |  |  |  | 2.7% | 14.8 µM (active) | 14.8 µM (active) |  |
| O=C(Nc1ccc2[nH]nc(-c3ccncc3)c2c1)[C@@H]1CCN(CC(=O)N2CCN(c3ccc(-c4ncccn4)cc3)CC2)C1 |  |  | 0.235 µM (active) | 1.66 µM (active) | 2.63 µM (active) | 2.09 µM (active) |  | 4.47% | 23.5 µM (active) | 1.05 µM (active) |  |
| NC(=NCCCCCCN=C(N)N=C(N)Nc1ccc(Cl)cc1)N=C(N)Nc1ccc(Cl)cc1 |  |  | 18.6 µM (active) | 20.9 µM (active) |  |  |  | 19.1% | 26.3 µM (active) |  |  |
| CC[C@H](Nc1ncnc2nc[nH]c12)c1nc2cccc(F)c2c(=O)n1-c1ccccc1 |  | inactive | 4.68 µM (active) |  | 5.9 µM (active) |  |  | 21.6% and 7.67% |  |  | 94.4% |
| CC(C)C[C@@H](C(=O)N[C@H](C(=O)OC1CCCC1)c1ccccc1)[C@H](O)C(=O)NO |  |  | 13.2 µM (active) | 3.32 µM (active) | 20.9 µM (active) | 20.9 µM (active) |  | 10.8% | 14.8 µM (active) | 18.6 µM (active) |  |
